High-throughput results deposited in PubChem by National Center for Advancing Translational Sciences (NCATS).
FLuc counter – firefly luciferase modulation, counter-screen for miR-21 project; P08659; purified FLuc, Km substrates, luminescence inhibition; Potency, µM (highest dose often 57.5 µM), for the others: at the top dose activity change, negative = inhibition, hits mostly inhibitors; 360,000 tested, 6.9% active;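 further: plate controls were vehicle for no effect and reference inhibitor for full effect; nearly all actives have a fitted effect of over 55% in size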
Target sequence (P08659 whole entry, looked up): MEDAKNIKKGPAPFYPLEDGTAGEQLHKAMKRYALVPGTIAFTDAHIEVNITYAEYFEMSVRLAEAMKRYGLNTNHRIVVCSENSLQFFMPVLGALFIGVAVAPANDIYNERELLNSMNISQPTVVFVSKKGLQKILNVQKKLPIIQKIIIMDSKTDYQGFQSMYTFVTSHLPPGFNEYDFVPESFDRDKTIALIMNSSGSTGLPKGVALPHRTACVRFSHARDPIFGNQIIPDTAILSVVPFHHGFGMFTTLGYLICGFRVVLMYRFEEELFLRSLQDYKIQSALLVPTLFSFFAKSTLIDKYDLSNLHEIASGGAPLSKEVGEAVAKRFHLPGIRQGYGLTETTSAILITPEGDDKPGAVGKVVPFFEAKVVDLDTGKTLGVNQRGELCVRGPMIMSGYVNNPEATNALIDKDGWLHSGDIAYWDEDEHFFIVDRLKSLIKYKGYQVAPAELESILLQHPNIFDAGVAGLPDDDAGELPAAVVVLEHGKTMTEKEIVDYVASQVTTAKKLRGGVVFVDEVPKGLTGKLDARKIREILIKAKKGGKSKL
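Purified P. pyralis luciferase, 10 nM final, with Km-level 10 uM D-luciferin and 10 uM ATP in 50 mM Tris acetate pH 7.5, 10 mM Mg acetate, 0.01% Tween-20, 0.05% BSA; 6-point qHTS titration about 60 µM downward; luminescence read.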
SMN2 splice enh – SMN2 splice variant enhancement; HEK293 SMN2-luciferase splicing reporter, luminescence, 30-36 h; Potency, µM (highest dose often 46.1 µM), without a hit: top-dose activity change, positive = activation, hits mostly activators; 210,000 tested, 2.8% active; AID 1458; further: % of control where 0% means no effect; nearly all actives have a fitted effect of over 55% in size
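HEK293 cells carry an SMN2 […]–luciferase reporter in which exon 7 inclusion puts luciferase in frame. Cells were plated 10-12 h before compound addition, then incubated 30-36 h at 37C. ONE-Glo luminescence was read; sodium butyrate at 4.5 mM final served as control.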
ELG1 genotoxic – induces genotoxicity in HEK293T cells with luciferase-tagged ELG1; HEK293T ELG1-luciferase reporter, luminescence, 16 h; Potency, µM (titrated, usually from 46 µM), for inactives: at the top dose activity change, positive = activation, usual class: activators; 330,000 tested, 1.3% active; AID 504466; further: % of control where 0% means no effect; nearly all actives have a fitted effect of over 60% in size
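DMSO vehicle served as control against compound-treated ELG1-luciferase HEK293T cells; exposure lasted 16 hr at 37 °C and 5% CO2, followed by ONE-Glo luminescence detection after 30 min.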
KinaseGlo FLuc – blocks Kinase-Glo luciferase, a counter-screen artifact; Q27757; Potency, µM (highest dose often 38.3 µM), without a hit: top-dose activity change, negative = inhibition, most hits filed as inhibitors; 200,000 tested, 0.28% active; Kinase-Glo luciferase, ATP luminescence, 8 min; further: on the % scale 0 is the no-effect control and ±100 the full control effect; nearly all actives have a fitted effect of over 60% in size
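Recombinant Kinase-Glo luciferase, 10 uM ATP (linear range), luciferin; imidazole pH 7.2 / KCl / MgCl2 / Tween / BSA buffer; 8 min RT; luminescence.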
Rab9 prom act – activators of Rab9 promoter. Huh7 Rab9 promoter-luciferase reporter, luminescence, 24 h. Potency, µM (doses to about 9.22 µM), without a hit: top-dose activation, negative = inhibition, usual class: activators. 320,000 tested, 2.8% active; further: % of control where 0% means no effect; nearly all actives have a fitted effect of over 60% in size
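Cells were plated at 1500 per well in reduced-serum medium with 10% FBS and left 2 h. Compound in DMSO was then added for 24 h at 37 °C. Reporter signal was read by luminescence after 10 min with luciferase detection reagent.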
NPC1 prom act – activators of NPC1 promoter; Huh7 NPC1 promoter luciferase reporter, 24 h; Potency, µM (top dose mostly 9.22 µM), for inactives: at the highest dose activation, actives largely listed as activators; 320,000 tested, 2.4% active; AID 485313; further: % of control where 0% means no effect; nearly all actives have a fitted effect of over 60% in size
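Readout is luciferase luminescence, reflecting NPC1 promoter activation in stably transfected Huh7 cells after 24 h compound exposure at 37 °C in reduced-serum medium with 10% FBS.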
The depositor's hits bear a star; ? = inconclusive; nt = not tested or not shown; [ ] = remark or other dose. Most compounds without a hit are left out; they make up all but 7.3% or so of the library. The call rests on the fitted dose curve; in most records, active means well fitted curve in the direction sought with a large enough effect; inconclusive means small, poorly fitted or top-dose-only effect, or another doubt; inactive means no such curve, though single readings can be large; an effect the other way counts as inactive or inconclusive. Potency means the concentration at half of the fitted maximal effect.

SMILES	FLuc counter	SMN2 splice enh	ELG1 genotoxic	KinaseGlo FLuc	Rab9 prom act	NPC1 prom act
Cc1c(C(=O)Oc2cc(N)n(S(C)(=O)=O)n2)cccc1[N+](=O)[O-]	21µM*	0%	0%	0%	3%	1%
Cc1cc(F)ccc1NC(=O)c1csc2c1CCC(C)C2 (stereo unspecified)	?	6.3µM*	nt	nt	nt	nt
COCCNC(=O)c1ccccc1NC(=O)Nc1ccccc1	27µM*	9%	0%	?	2%	-4%
Cc1cc(C(=O)N(Cc2nnc(-c3ccc(Cl)cc3)o2)C(C)C)c2ccccc2n1	-6%	nt	-3%	nt	-4%	0%
CCOc1ccc(/C=C2\SC(=S)N(CC(=O)Nc3ccccn3)C2=O)cc1	21µM*	nt	10%	nt	26%	14%
CCN(CCCNC(=O)c1cc2c(=O)[nH]c3ccccc3c2s1)c1ccccc1	-1%	-6%	nt	nt	nt	nt
O=C(Nc1ccc(N2CCCC2)cc1)c1ccccc1F	2.1µM*	2.8µM*	?	-20%	0.5µM*	0.5µM*
COc1ccc(NC(=O)c2ccc3c(c2)OCO3)cc1	3.4µM*	nt	5.2µM*	nt	0.63µM*	1.1µM*
O=c1c2ccccc2cnn1-c1nc2ccccc2[nH]1	0.17µM*	nt	-8%	2µM*	?	0.1µM*
COc1cc(/C=C/C(=O)c2ccc(Cl)s2)cc(OC)c1O	?	-26%	-2%	2%	-4%	-2%
Cc1ccc(CCNC(=O)CCn2nc(-c3ccc(Cl)cc3)ccc2=O)cc1	0%	nt	nt	nt	nt	nt
Cc1ccccc1Cn1ccc(NC(=O)c2nn3cccnc3c2Cl)n1	17µM*	-10%	5%	1%	27%	12%
COc1ccc(-c2csc(N=C(N)N)n2)cc1	15µM*	29%	?	0%	?	?
COn1c(-c2ccccc2)c(C=O)c2ccccc21	?	nt	3%	nt	10%	-1%
CCCC1C(=O)N(Cc2ccccc2)C(=O)CC1C (stereo unspecified)	-2%	nt	-2%	nt	-1%	-4%
Cc1ccc(CN(Cc2ccco2)C(=O)COc2ccc(Cl)cc2Cl)cc1	-16%	8%	nt	nt	nt	nt
COc1ccc(-c2cn3cc(C(F)(F)F)cc(Cl)c3n2)cc1	3µM*	2.8µM*	5.8µM*	-3%	2.2µM*	?
Cc1ccc2c(cnn2C(=O)CCCC(=O)NCc2ccc(F)cc2)c1	13µM*	nt	-8%	nt	29%	7%
O=c1[nH]c(-c2ccccn2)nc2sc(-c3ccccc3)cc12	2.1µM*	8.9µM*	7.3µM*	1%	?	3.5µM*
CCc1nnc(N/N=C/c2c(Cl)cccc2Cl)n1N	3%	-10%	1%	8%	2%	-1%
O=C(O)C1Cc2ccccc2CN1S(=O)(=O)c1ccc(Cl)cc1 (stereo unspecified)	-18%	7%	2%	0%	-4%	-4%
Cn1c(-c2ccccc2)c(C=O)c2ccccc21	?	nt	10%	-3%	0%	5%
CCOC(=O)c1c(C)[nH]c(C(=O)COC(=O)c2ccccn2)c1C	6µM*	-10%	5%	3%	5%	0%
COc1ccc(C(=O)OCC(=O)Nc2ncc([N+](=O)[O-])s2)cc1OC	-19%	nt	2%	nt	-2%	3%
CSc1ccc(CCNC(=O)C(C)n2nc(C)c3sc4ccccc4c3c2=O)cc1 (stereo unspecified)	13µM*	nt	nt	nt	nt	nt
CCc1ccc(CN(C)Cc2nc(Cc3ccc(OC)c(OC)c3)no2)nc1	-1%	nt	-3%	nt	12%	3%
